Results published in the supplement of paper PMC11732987, “Enantioselective OTUD7B fragment discovery through chemoproteomics screening and high-throughput optimisation” (Communications Chemistry, 2025).

Key:
Experiment in all cases: log2 ratio of Biotin-Ahx-Ub-VS probe labelling (fragment/DMSO); higher = less target engagement (more negative = stronger competition), active = hit call of the paper (q ≤ 0.05, log2 ratio ≤ -1)
Details in all cases: compound concentration: 200 uM; treatment time: 3 h
USP42 = molecular target: T1, USP42 (UniProt Q9H9J4)
T1 sequence (whole entry): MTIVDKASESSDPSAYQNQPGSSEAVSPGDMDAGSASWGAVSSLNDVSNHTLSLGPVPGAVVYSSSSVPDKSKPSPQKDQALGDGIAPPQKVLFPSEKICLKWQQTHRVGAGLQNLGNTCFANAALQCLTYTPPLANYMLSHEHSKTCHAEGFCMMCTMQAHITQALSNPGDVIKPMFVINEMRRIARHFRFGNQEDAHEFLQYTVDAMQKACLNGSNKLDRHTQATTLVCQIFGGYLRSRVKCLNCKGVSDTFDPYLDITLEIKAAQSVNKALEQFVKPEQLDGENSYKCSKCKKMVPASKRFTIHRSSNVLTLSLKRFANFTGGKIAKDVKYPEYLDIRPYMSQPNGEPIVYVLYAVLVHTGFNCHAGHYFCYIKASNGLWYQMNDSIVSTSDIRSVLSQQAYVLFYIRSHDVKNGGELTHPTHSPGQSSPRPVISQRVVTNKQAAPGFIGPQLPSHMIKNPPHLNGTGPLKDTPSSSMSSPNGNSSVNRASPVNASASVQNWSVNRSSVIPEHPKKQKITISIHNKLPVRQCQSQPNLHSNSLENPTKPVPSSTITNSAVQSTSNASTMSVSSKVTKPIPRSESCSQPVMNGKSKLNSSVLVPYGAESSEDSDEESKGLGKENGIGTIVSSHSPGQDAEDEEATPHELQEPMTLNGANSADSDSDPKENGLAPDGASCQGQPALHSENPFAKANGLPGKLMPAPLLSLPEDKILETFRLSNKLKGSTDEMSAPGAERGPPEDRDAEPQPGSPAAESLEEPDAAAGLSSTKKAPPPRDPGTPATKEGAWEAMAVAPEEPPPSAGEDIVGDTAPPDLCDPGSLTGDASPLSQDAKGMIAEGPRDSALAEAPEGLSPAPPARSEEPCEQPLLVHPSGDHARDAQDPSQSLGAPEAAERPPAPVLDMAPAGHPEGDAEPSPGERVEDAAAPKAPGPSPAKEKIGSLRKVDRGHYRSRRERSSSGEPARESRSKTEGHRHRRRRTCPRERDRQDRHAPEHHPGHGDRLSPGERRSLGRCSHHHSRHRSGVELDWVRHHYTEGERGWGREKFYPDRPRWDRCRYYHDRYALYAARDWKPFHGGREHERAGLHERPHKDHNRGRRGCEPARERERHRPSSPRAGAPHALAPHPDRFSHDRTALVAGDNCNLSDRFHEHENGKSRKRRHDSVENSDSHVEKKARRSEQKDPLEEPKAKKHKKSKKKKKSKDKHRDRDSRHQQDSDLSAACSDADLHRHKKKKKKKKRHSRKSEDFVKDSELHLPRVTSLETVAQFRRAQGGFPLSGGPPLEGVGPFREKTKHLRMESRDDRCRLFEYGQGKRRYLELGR
How it was run: (§1)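 HEK293T lysate (495 µg per sample, in Tris/CHAPS/IGEPAL buffer with protease inhibitors) was treated in triplicate with fragment at 200 µM or with DMSO for 3 h. It was then treated with Biotin-Ahx-Ub-VS (0.5 µM final) for 1 h. Labelled DUBs were NeutrAvidin-enriched, digested with LysC and trypsin, and run by diaPASEF LC-MS/MS. Spectronaut label-free quantities were global-median-normalised. Values are average log2 ratios fragment/DMSO by unpaired t-test, using proteins with ≥2 unique peptides.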

USP46 = USP46 (UniProt P62068)
How it was run: as §1

USP47 = molecular target: T2, USP47 (UniProt Q96K76)
T2 sequence (whole entry): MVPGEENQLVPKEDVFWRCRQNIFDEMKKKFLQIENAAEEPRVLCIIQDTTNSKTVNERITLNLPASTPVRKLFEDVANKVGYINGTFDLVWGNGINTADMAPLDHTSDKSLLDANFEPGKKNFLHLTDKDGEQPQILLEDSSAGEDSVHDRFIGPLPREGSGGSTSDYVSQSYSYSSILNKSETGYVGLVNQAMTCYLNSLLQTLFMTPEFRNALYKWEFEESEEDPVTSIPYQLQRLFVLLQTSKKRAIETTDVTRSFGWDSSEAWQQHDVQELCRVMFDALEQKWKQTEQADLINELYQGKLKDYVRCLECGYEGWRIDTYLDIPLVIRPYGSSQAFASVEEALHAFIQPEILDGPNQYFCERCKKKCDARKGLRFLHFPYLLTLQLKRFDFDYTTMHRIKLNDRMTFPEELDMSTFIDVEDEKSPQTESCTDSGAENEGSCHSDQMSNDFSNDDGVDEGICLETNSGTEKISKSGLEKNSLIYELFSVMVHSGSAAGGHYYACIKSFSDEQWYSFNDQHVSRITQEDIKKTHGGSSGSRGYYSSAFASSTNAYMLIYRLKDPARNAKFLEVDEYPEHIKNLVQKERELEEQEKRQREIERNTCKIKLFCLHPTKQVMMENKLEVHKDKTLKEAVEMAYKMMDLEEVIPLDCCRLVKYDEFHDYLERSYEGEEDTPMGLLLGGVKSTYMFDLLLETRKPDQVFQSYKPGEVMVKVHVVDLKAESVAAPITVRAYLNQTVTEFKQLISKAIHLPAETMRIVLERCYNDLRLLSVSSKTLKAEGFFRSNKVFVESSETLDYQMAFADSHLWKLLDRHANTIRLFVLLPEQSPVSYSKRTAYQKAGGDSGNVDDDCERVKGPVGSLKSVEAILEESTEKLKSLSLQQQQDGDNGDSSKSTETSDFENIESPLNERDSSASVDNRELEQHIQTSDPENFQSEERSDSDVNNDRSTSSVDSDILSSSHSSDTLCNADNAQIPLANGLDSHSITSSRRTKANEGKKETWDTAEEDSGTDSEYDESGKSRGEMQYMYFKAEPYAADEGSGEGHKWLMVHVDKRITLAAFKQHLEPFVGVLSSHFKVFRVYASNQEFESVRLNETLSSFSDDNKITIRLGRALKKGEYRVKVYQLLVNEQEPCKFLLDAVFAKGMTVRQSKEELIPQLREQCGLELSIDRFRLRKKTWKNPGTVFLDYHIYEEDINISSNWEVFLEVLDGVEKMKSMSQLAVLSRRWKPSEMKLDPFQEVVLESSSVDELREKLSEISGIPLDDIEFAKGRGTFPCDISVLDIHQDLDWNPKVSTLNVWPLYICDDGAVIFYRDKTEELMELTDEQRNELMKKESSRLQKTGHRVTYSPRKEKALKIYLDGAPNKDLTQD
How it was run: as §1

USP48 = molecular target: T3, USP48 (UniProt Q86UV5)
T3 sequence (whole entry): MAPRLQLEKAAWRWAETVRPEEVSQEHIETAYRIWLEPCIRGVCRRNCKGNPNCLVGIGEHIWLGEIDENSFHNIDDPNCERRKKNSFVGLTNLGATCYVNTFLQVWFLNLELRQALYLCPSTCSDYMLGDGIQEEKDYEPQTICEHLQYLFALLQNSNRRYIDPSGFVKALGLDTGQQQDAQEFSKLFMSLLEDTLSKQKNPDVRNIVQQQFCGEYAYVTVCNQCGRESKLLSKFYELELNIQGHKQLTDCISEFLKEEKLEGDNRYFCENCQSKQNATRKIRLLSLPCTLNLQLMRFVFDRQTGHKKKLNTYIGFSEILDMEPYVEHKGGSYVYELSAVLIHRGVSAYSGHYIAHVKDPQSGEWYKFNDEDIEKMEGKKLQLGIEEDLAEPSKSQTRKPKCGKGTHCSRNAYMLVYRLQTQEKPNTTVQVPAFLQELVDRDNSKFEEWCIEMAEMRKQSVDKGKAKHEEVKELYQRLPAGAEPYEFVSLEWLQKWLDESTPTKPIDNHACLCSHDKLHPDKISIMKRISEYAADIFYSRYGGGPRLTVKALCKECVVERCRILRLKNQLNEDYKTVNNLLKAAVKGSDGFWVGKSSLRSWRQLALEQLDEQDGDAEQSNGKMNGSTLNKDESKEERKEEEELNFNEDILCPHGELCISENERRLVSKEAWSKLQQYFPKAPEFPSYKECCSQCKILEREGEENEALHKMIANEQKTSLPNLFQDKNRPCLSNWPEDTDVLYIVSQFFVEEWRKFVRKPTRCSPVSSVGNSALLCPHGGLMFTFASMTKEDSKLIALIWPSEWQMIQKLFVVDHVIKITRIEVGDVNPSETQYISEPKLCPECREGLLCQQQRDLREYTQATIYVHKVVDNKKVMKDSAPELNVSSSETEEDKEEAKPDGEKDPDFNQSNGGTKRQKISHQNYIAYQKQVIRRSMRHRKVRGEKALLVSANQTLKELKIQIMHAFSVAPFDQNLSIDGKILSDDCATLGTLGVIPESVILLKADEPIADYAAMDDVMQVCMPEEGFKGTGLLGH
How it was run: as §1

USP5 = molecular target: T4, USP5 (UniProt P45974)
T4 sequence (whole entry): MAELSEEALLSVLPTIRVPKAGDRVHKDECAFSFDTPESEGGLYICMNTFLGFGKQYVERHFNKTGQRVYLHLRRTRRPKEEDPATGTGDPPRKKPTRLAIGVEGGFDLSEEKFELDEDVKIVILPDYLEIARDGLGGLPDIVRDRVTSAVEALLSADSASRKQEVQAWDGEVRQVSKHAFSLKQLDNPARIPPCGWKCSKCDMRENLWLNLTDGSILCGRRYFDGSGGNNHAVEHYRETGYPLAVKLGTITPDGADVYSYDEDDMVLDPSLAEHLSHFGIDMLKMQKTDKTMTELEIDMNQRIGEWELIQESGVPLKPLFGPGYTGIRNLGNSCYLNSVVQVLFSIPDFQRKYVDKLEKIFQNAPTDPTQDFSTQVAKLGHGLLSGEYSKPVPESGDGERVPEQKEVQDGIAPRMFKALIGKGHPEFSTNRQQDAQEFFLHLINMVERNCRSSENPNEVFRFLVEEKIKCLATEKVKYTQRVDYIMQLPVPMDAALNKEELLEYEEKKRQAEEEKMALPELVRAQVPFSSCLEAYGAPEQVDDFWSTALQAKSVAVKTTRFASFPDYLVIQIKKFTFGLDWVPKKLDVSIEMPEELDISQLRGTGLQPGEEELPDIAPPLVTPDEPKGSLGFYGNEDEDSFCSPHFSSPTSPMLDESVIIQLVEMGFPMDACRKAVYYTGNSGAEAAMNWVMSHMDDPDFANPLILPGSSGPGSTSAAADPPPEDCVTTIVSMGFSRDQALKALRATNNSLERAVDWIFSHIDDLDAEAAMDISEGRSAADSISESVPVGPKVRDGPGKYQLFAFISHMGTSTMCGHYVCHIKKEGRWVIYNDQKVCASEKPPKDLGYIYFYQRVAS
How it was run: as §1

USP54 = USP54 (UniProt Q70EL1)
How it was run: as §1

USP7 = USP7 (UniProt Q93009)
How it was run: as §1

USP8 = molecular target: T5, USP8 (UniProt P40818)
T5 sequence (whole entry): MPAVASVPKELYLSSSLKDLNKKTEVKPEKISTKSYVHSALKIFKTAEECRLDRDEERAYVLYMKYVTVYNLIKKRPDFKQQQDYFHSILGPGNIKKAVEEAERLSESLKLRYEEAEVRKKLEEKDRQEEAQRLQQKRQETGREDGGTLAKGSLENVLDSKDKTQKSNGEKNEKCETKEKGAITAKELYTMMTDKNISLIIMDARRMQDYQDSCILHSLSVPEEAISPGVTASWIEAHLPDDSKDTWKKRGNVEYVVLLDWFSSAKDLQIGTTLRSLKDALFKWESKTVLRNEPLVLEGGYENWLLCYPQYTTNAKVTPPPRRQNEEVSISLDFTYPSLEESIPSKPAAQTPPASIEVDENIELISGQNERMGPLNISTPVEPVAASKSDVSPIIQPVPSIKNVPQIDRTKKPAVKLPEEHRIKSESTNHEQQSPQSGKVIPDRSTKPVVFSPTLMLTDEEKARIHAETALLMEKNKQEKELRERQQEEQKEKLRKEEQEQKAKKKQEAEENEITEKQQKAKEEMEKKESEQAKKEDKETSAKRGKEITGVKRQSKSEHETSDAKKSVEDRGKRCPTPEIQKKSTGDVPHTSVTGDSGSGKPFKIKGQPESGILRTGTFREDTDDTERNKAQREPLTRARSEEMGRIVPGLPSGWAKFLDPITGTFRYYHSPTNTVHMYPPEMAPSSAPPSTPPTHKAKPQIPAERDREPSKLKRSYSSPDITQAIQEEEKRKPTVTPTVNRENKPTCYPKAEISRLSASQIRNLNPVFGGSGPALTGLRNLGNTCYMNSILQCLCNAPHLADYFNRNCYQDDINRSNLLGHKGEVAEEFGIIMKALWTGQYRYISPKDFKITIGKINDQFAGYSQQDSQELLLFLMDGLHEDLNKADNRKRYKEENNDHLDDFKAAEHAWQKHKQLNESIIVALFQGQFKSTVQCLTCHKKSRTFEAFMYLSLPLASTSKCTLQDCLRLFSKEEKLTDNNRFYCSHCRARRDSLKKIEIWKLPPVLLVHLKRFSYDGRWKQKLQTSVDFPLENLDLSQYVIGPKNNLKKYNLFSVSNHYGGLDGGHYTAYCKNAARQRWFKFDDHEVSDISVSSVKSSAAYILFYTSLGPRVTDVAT
How it was run: as §1

USP9X = USP9X (UniProt Q93008)
How it was run: as §1

UniProt O00487 = molecular target: UniProt O00487
How it was run: as §1

Measured: log2 ratio of Biotin-Ahx-Ub-VS probe labelling

Chain of USP7 (Q93009 whole entry, looked up): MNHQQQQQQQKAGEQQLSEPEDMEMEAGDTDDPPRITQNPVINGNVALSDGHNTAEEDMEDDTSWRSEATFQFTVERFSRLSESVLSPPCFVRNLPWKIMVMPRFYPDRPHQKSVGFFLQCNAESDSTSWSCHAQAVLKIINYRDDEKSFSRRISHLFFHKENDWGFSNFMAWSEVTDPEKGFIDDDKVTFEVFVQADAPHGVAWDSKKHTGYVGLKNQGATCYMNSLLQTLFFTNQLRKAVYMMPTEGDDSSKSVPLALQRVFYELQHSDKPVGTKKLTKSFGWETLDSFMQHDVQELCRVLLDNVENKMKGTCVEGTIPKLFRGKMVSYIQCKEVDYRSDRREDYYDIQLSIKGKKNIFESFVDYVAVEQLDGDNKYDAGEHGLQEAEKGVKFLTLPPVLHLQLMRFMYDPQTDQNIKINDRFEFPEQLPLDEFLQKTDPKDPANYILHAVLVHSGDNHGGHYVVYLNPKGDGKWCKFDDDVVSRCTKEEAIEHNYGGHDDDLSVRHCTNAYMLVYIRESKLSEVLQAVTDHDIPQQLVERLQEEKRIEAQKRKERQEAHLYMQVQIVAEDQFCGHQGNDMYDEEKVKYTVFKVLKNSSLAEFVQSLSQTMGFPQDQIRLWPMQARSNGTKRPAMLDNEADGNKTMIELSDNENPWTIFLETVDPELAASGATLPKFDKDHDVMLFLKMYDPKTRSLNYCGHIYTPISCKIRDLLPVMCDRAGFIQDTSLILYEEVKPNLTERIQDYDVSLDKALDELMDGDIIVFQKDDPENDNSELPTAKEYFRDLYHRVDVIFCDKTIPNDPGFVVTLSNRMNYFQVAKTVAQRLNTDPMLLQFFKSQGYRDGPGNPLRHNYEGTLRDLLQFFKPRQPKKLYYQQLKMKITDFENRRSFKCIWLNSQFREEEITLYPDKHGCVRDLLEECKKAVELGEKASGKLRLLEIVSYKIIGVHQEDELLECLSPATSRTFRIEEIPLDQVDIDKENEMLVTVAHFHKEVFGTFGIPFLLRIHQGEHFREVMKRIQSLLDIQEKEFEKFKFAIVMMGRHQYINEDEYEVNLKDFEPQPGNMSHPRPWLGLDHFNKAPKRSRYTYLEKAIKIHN
Chain of USP46 (P62068 whole entry): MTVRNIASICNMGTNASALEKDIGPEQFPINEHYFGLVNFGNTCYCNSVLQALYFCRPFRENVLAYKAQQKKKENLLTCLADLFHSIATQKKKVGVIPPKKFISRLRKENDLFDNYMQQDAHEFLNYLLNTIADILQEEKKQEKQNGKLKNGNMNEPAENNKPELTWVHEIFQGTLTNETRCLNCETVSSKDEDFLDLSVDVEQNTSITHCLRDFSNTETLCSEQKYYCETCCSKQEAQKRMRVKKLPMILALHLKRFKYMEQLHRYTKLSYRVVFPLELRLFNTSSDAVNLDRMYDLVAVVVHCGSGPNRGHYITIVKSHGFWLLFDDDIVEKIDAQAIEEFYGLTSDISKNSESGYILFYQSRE
Chain of USP9X (Q93008 whole entry): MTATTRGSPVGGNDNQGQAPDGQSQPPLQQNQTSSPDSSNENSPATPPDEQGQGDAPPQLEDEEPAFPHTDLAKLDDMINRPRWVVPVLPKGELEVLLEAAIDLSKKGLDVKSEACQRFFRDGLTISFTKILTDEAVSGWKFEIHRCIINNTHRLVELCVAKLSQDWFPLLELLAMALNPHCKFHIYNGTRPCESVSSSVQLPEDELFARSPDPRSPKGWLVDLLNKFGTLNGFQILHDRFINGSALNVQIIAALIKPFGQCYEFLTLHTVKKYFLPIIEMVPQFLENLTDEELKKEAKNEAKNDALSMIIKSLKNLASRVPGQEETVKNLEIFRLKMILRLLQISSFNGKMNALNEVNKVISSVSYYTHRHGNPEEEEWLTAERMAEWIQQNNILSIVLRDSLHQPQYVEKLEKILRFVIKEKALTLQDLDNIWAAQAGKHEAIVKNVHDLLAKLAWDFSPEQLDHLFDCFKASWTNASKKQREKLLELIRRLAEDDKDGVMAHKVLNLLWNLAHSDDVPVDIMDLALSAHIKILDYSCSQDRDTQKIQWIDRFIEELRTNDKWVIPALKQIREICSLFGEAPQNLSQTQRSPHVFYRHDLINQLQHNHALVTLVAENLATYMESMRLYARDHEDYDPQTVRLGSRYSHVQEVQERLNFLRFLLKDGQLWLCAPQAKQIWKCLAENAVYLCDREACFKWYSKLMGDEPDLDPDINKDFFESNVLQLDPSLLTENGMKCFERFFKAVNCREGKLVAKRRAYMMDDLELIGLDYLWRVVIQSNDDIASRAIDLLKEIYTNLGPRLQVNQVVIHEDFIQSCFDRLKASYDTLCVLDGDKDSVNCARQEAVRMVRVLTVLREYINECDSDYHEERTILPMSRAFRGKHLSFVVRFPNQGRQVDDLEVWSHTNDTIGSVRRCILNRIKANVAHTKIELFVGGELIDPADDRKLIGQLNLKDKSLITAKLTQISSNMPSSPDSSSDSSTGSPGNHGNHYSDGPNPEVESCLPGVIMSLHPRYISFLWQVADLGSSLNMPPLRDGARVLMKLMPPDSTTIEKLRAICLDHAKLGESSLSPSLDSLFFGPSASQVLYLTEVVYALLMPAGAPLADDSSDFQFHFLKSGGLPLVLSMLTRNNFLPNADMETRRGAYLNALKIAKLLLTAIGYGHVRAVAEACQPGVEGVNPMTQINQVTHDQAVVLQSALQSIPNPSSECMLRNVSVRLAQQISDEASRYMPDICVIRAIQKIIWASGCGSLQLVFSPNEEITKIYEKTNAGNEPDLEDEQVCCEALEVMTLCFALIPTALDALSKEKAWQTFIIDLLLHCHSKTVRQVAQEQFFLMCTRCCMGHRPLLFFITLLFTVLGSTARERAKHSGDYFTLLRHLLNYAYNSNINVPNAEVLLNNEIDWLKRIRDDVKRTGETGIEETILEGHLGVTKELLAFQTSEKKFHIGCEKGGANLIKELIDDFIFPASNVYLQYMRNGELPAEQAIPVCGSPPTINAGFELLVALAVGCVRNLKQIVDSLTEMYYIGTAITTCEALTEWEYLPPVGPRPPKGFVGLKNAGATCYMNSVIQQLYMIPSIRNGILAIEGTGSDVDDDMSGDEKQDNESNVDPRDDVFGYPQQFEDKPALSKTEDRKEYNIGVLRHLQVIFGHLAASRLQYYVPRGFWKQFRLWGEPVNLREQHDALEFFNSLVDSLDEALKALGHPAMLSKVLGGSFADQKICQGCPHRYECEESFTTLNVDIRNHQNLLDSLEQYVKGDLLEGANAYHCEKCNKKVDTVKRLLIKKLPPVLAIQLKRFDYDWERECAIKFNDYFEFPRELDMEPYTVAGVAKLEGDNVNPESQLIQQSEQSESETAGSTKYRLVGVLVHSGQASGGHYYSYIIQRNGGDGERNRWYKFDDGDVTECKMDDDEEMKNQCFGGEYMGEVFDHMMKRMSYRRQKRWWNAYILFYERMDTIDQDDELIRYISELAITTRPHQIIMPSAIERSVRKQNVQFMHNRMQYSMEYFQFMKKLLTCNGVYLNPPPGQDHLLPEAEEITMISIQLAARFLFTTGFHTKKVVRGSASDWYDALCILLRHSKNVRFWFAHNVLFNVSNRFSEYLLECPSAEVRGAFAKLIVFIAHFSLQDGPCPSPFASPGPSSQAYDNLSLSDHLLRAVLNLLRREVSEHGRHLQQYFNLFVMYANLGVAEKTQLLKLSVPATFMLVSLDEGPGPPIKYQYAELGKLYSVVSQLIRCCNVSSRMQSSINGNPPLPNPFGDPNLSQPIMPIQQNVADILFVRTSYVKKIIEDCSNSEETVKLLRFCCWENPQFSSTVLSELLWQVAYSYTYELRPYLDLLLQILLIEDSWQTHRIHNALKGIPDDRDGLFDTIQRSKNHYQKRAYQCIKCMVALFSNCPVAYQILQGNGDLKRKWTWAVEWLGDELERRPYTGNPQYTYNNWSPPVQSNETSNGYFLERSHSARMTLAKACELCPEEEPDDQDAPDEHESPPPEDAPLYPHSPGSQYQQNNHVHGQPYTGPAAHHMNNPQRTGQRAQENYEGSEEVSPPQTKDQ
Chain of UniProt O00487 (O00487 whole entry): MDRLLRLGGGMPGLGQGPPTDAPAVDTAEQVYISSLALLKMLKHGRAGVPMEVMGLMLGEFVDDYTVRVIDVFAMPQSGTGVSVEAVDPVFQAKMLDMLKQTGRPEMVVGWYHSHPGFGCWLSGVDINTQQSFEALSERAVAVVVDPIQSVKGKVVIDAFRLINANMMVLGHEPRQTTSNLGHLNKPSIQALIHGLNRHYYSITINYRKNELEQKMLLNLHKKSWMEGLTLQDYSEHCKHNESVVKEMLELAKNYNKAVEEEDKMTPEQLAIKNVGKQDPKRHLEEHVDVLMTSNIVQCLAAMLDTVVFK

O=C(CCl)NCc1ccc2c(c1)OCO2
inactive: USP42 0.271 | USP46 0.12 | USP47 0.0619 | USP48 -0.33 | USP5 0.376 | USP54 0.581 | USP7 -0.297 | USP8 -0.155 | USP9X -0.147 | UniProt O00487 -0.108
